CYP2C9 inhib = blockers of cytochrome P450 2C9 activity – biochemical, luminescence, ADME assay, primary screen. P11712. CYP2C9 Supersomes, luciferin-H conversion. inhibition, % at 5 µM. 96,000 compounds, 20% hits. AID 777, 2007;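 active = blocking of liver enzyme CYP2C9 beyond about 50% at 5 µM, limit read from the data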
CYP2C9 activ = human CYP2C9 activators, primary screen, biochemical, luminescence. Cytochrome P450 2C9 (Homo sapiens), P11712. recombinant CYP2C9, luciferin-H conversion; active compounds read high; factor 1 = untreated enzyme, 0 = blocked. activation factor at 5 µM. 96,000 compounds, 1.4% hits. AID 1024, 2008;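 active = activation factor of 2 or more for CYP2C9 at a 5 µM dose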;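 also: 0 = sulfaphenazole-blocked wells and 1 = vehicle-only wells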
CYP2C19 inh = blockers of cytochrome P450 2C19 activity – biochemical, luminescence, ADME assay, primary screen. inhibition, % at 5 µM. P33261. 96,000 compounds, 21% hits. CYP2C19 Supersomes, luciferin-H EGE luminescence, 30 min;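 active = CYP2C19 inhibition above a set limit at 5 µM in the primary screen, cut at about 50% in these data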;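 also: plate controls were negative control wells for no effect and 2.5 mM tranylcypromine positive control for full effect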
Target sequence (P33261 whole entry, looked up): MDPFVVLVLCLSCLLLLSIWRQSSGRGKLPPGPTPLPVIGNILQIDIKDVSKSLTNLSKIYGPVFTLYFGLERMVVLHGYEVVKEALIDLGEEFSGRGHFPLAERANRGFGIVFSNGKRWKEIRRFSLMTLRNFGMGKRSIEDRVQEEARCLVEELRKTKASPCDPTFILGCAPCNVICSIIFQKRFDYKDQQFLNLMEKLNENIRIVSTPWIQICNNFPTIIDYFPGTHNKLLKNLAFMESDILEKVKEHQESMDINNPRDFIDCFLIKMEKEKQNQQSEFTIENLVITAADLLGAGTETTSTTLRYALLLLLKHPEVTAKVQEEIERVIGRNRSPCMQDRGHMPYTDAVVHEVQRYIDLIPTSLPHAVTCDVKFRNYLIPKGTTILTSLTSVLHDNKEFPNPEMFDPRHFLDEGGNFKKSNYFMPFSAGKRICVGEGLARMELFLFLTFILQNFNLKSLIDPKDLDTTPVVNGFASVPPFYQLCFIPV
CYP2C19 activ = human CYP2C19 activators, primary screen, biochemical, luminescence | Cytochrome P450 2C19 (Homo sapiens), P33261 | recombinant CYP2C19, luciferin-H EGE luminescence; active compounds read high; 0 = fully inhibited enzyme, 1 = untreated enzyme | activation factor at 5 µM | 96,000 tested, under 10 active | AID 1025, 2008;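 active = activation factor of at least 2 at 5 µM in the primary screen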;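 also: 0 = wells with 2.5 mM tranylcypromine and 1 = vehicle-only wells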
Cav32 inh = Cav3.2 calcium influx blockers – cell-based, Fluo-4 calcium fluorescence, FDSS, MLSMR library, primary screen; 100,000 compounds, 4% hits; Voltage-dependent T-type calcium channel subunit alpha-1H (Homo sapiens), O95180; B-score at 10 µM; Cav3.2-expressing cells; active compounds read low; AID 449739, 2010;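 active = single-dose well whose peak fluorescence ratio is a statistical outlier from its plate by either plate-standardised score or position-corrected B-score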
Starred values were filed as active, the others as inactive; . = no result shown. Shown are actives, neighbours in structure and some others; about 27% of the full set was active somewhere.

SMILES | CYP2C9 inhib | CYP2C9 activ | CYP2C19 inh | CYP2C19 activ | Cav32 inh
COc1ccc(N2CCN(C(=O)c3cn(C)c(=O)c4c3c3ccccc3n4C)CC2)cc1 | 8.7 | 0.9 | 3.3 | 1 | -0.274
Cc1nc(SCC(=O)N2CCN(C(=O)c3ccco3)CC2)c2c(C)c(C)sc2n1 | 72.6* | 0.3 | 50.7* | 0.5 | 2.06
COc1ccc(OCc2nnc(SC3CCOC3=O)n2-c2ccccc2)cc1 (stereo not given) | 27.3 | 0.7 | 84.4* | 0.2 | 0.128
COC(=O)c1ccccc1NC(=O)CN(CCc1ccccc1)S(C)(=O)=O | 7.3 | 0.9 | 52.5* | 0.5 | -0.844
CC(=O)c1coc2ccc(OCC(=O)O)cc12 | . | . | . | . | 0.483
CCOC(=O)CNC(=O)C1CCCN(c2ncccn2)C1 (stereo not given) | -13.9 | 1.1 | -0.3 | 1 | -0.0711
COc1ccc(CCNc2c(N)n(Cc3ccccc3)c(=O)[nH]c2=O)cc1OC | 43.1 | 0.6 | 22.1 | 0.8 | -0.0826
COc1cc2cc(CN(CCCO)S(=O)(=O)c3ccccc3)c(=O)[nH]c2cc1OC | 8.6 | 0.9 | -6.1 | 1.1 | -0.0674
O=c1c2c(ncn1CCO)nc1n2CCC1 | . | . | . | . | -0.0509
Nc1nc(SCC(=O)Nc2ccc(Br)cc2F)n[nH]1 | 49.1 | 0.5 | 93.4* | 0.1 | -0.326
CCOC(=O)CSc1nc2ccccc2c(=O)n1CC | 26.2 | 0.7 | 24.3 | 0.8 | -1.45
O=C1CN=C(Nc2ccccc2Cl)N1Cc1ccc2c(c1)OCO2 | . | . | . | . | 0.00538
CCOC(=O)c1cc(-c2ccccc2)sc1NC(=S)Nc1cccc(C)n1 | 6.3 | 0.9 | 3.7 | 1 | 0.122
COC(=O)C1=C[C@@H](C(=O)OC)[C@@H]2C3=C(C(=O)[C@@]2(C)NC(=O)c2ccccc2)[C@H](C)C(C(=O)OC)=C(C(=O)OC)[C@@H]3C1 | . | . | . | . | 0.397
CCOC(=O)c1sc(NC(=O)CSc2nc3c(c(-c4ccc(OC)cc4)c2C#N)CCCC3)c(C#N)c1C | 64.5* | 0.4 | 30.3 | 0.7 | -1.34
Cc1csc(=N)n1CC(=O)N1CCc2ccccc21 | -50.0 | 1.5 | -0.2 | 1 | 0.505
CCCc1cc(C(=O)NC2CCCCC2)no1 | -28.9 | 1.3 | 40.2 | 0.6 | -0.478
Cc1nnc(OCc2nc3ccccc3n2C)c2ccccc12 | 59.0* | 0.4 | 38.0 | 0.6 | 0.297
O=S(=O)(c1ccc2c(c1)OCCO2)N1CCC(O)(c2ccc(Cl)cc2)CC1 | 12.1 | 0.9 | 98.4* | 0 | -1.88
Cn1nnnc1SCCOc1ccc(C#N)cc1 | -4.9 | 1 | 62.2* | 0.4 | -0.206
COc1ccc(S(=O)(=O)Cc2ccc(C(=O)NCCCN3CCc4ccccc4C3)o2)cc1 | 87.6* | 0.1 | 15.6 | 0.8 | 1.11
Cc1ccc2nc(SCCCCOc3ccccc3)[nH]c2c1 | 71.9* | 0.3 | 63.3* | 0.4 | -6.25*
CCCc1[nH]nc2c1C(CCC)C(C#N)=C(N)O2 (stereo not given) | 6.5 | 0.9 | 61.7* | 0.4 | 0.984
Nc1nnc(SCC(=O)N2CCc3ccccc32)n1-c1ccccc1 | -34.4 | 1.3 | -17.5 | 1.2 | 0.72
O=[N+]([O-])c1cccnc1N1CCC(c2cc(-c3cccc(C(F)(F)F)c3)n[nH]2)CC1 | 98.1* | 0 | 66.7* | 0.3 | -0.363
SMILES | CYP2C9 inhib | CYP2C9 activ | CYP2C19 inh | CYP2C19 activ | Cav32 inh
C=CCNc1nnc(SC2CC(=O)N(c3ccc(OC)cc3)C2=O)s1 (stereo not given) | -2.9 | 1 | 34.8 | 0.7 | 1.77
CCOC(=O)N1CCN(C(=O)C2CCCN(S(=O)(=O)c3ccccc3)C2)CC1 (stereo not given) | 24.2 | 0.8 | 10.2 | 0.9 | 0.747
CCn1c(CNc2ccc(C(=O)O)cc2)nc2ccccc21 | 0.3 | 1 | 5.0 | 0.9 | 0.779
Cc1cc(N2CCCC2=O)cc(C)c1S(=O)(=O)NCCOc1ccccc1 | 91.5* | 0.1 | 88.4* | 0.1 | -3.57
O=C(CS(=O)(=O)c1cccc(C(F)(F)F)c1)Nc1ccccc1Cl | -86.7 | 1.9 | 60.2* | 0.4 | -0.189
Cc1[nH]c2ccccc2c1C1(O)C(=O)N(Cc2ccc3c(c2)OCO3)c2ccccc21 (stereo not given) | 72.8* | 0.3 | 82.8* | 0.2 | .
O=C(NCCc1c[nH]c2ccccc12)C(=O)NCC1OCCN1S(=O)(=O)c1ccc(Cl)cc1 (stereo not given) | . | . | . | . | -7.09*
COC(=O)Nc1ccc(S(=O)(=O)N2CCCCC2C(=O)NCc2ccco2)cc1 (stereo not given) | 0.1 | 1 | 41.7 | 0.6 | -0.951
CCOC(=O)CN1NC2(CCCC(C)C2)NC1=S (stereo not given) | -3.7 | 1 | 61.2* | 0.4 | 0.82
CCOC(=O)Cn1nnc(-c2ccc(SC)cc2)n1 | -2.6 | 1 | 46.5 | 0.5 | -0.144
Cc1ccc(/S(C)=N/S(=O)(=O)c2ccc(C)cc2)cc1 (stereo not given) | -59.0 | 1.6 | 28.2 | 0.7 | 0.394
O=C(c1cccs1)c1ccc(-c2cccs2)s1 | 73.9* | 0.3 | 48.7 | 0.5 | -0.0304
CCOc1ccc2nc3c(cc2c1)CN(CCOC)C(=NCCOC)S3 | 3.8 | 1 | 3.4 | 1 | -0.619
CC(=O)Nc1ccc(S(=O)(=O)N2CCN(CC(O)COc3ccc4ccccc4c3)CC2)cc1 (stereo not given) | 87.4* | 0.1 | 87.0* | 0.1 | -0.0133
N#CC(C#N)=c1ccc2c(c1)N1C3=C(CCCC3)CC3CCCCC31N=2 (stereo not given) | 97.8* | 0 | 90.0* | 0.1 | 0.26
C=CCOC(=O)C1=C(C)OC(N)=C(C#N)C1c1ccoc1 (stereo not given) | 34.0 | 0.7 | 82.5* | 0.2 | -0.184
c1ccc2[nH]c(CN3CCCCC3)nc2c1 | 11.5 | 0.9 | 42.6 | 0.6 | 0.427
COc1ccc(S(=O)(=O)N=C2C=C(C)C(=O)C(C)=C2)cc1 | -65.6 | 1.7 | 66.1* | 0.3 | 0.94
CC(C)CCn1nnnc1C(c1ccc(F)cc1)N1CCN(C(=O)c2ccco2)CC1 (stereo not given) | 96.5* | 0 | 63.0* | 0.4 | 0.618
CC(=O)N1N=C(c2ccncc2)OC12CCCCC2 | 55.0* | 0.4 | 88.4* | 0.1 | 0.785
O=C(Oc1ccccc1)c1cccc(N2C(=O)CCC2=O)c1 | 50.7* | 0.5 | 65.7* | 0.3 | 0.229
O=C(NCCCN1CCCC1=O)c1ccc(CNS(=O)(=O)c2ccc(F)cc2)cc1 | -4.8 | 1 | -9.5 | 1.1 | 0.517
CCCC(=O)C1=C(c2ccccc2)C(C#N)(C#N)C(C#N)=C1N | 73.0* | 0.3 | 31.5 | 0.7 | -0.398
O=C(C1CCCO1)N1CCN(C(c2ccccc2)c2ccccc2)CC1 (stereo not given) | 3.4 | 1 | -11.0 | 1.1 | 1.07

Assay outcomes: PubChem, several laboratories
